Test in all cases: BK channel mutant inhibitors and activators – cell-based, U2OS BacMam, thallium flux, beta subunits, selectivity assay, profiling panel (AID 1259406);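 further: initial slope of Thallos dye fluorescence rise after thallium is added; log ratio against the mean of 0.3% DMSO vehicle wells on the same plate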
The test system of one assay is F380Y/beta2Delta. The note with it: U2OS BacMam BK variants, at 30 µM.
The next assay deals with F380Y/beta4. The note with it: U2OS BacMam BK variants, at 30 µM.
The target in assay [1] is Calcium-activated potassium channel subunit alpha-1 (Homo sapiens) + Leucine-rich repeat-containing protein 26 (Homo sapiens) (UniProt Q12791+Q2I0M4). The note with it: U2OS BacMam BK variants, F380Y/Slo1WT/gamma1, at 30 µM.
In the next assay the test system is R275C. The note with it: U2OS BacMam BK variants, at 30 µM.
A further assay concerns R275C/beta1. The note with it: U2OS BacMam BK variants, at 30 µM.
The next assay has as its system R275C/beta2Delta. The note with it: U2OS BacMam BK variants, at 30 µM.
The next assay deals with R275C/beta4. The note with it: U2OS BacMam BK variants, at 30 µM.
Another assay deals with R275C/Slo1WT/beta2. The note with it: U2OS BacMam BK variants, at 30 µM.

Among the data in PubChem BioAssay are log fold change Tl+ flux values, retold here.

Each structure is given as a SMILES string. A number with no mark means an inactive call. Activity calls are given as the source filed them.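 How the source made its calls: active means thallium flux through the channel raised or lowered by more than 3 SD from vehicle-only wells, actives on both sides; inactive means the rest.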

Chain of Calcium-activated potassium channel subunit alpha-1 (Homo sapiens) + Leucine-rich repeat-containing protein 26 (Homo sapiens) (Q2I0M4 whole entry, looked up, one chain of several): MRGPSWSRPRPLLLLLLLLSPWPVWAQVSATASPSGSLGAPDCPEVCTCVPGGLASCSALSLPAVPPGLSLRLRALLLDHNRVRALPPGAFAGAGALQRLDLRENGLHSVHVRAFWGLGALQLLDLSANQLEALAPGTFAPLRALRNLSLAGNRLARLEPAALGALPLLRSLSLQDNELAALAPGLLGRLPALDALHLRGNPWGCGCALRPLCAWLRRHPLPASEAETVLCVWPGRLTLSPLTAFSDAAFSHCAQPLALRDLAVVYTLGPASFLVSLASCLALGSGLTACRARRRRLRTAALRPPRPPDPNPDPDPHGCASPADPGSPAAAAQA

`OCCOCCN1CCN(C2=Nc3ccccc3Sc3ccccc32)CC1`: the log fold change Tl+ flux was 0.0505 in the assay on F380Y/beta2Delta; 0.186 (active) with F380Y/beta4; 0.0336 in assay [1]; -0.011 in the assay with R275C; 0.15 (active) in the assay with R275C/beta1; 0.106 (active) in the assay with R275C/beta2Delta. In addition, the log fold change Tl+ flux in the assay on R275C/beta4 was 0.142 (active); in the assay with R275C/Slo1WT/beta2, -0.027.
With `Nc1nc(N)nc(-c2cc(Cl)ccc2Cl)n1`, the log fold change Tl+ flux in the assay with F380Y/beta2Delta was -0.0416; in the assay on F380Y/beta4, -0.00342; in assay [1] it was -0.0223; with R275C, -0.0835; in the assay on R275C/beta1, -0.0137; in the assay on R275C/beta2Delta it was -0.0163. The log fold change Tl+ flux in the assay with R275C/beta4 is -0.0246; in the assay with R275C/Slo1WT/beta2, -0.0527.
Turning to `Nc1ccn([C@H]2CC[C@@H](CO)O2)c(=O)n1`, the log fold change Tl+ flux in the assay on F380Y/beta2Delta is -0.0145; in the assay with F380Y/beta4, 0.0289; in assay [1], 0.0157; in the assay on R275C, -0.0969; in the assay with R275C/beta1, -0.00164; with R275C/beta2Delta it was -0.00877. The log fold change Tl+ flux is 0.00428 in the assay with R275C/beta4 and 0.0272 in the assay with R275C/Slo1WT/beta2.
`COC(=O)C1=C(C)NC(C)=C(C(=O)OC(C)C)C1c1cccc2nonc12` (configuration not stated): the log fold change Tl+ flux in the assay on F380Y/beta2Delta is -0.0966; in the assay on F380Y/beta4, -0.107 (active); in assay [1] it was 0.00177; in the assay with R275C, -0.0742; in the assay with R275C/beta1, -0.015; in the assay on R275C/beta2Delta it was -0.0967. The log fold change Tl+ flux with R275C/beta4 was -0.00531; in the assay on R275C/Slo1WT/beta2, -0.0356.
With `CC1(C)S[C@@H]2[C@H](N=CN3CCCCCC3)C(=O)N2[C@H]1C(=O)O`, the log fold change Tl+ flux in the assay on F380Y/beta2Delta was -0.0627; in the assay with F380Y/beta4 it was -0.00589; in assay [1] it was -0.0112; in the assay on R275C it was 0.00945; in the assay with R275C/beta1, 0.0251; in the assay with R275C/beta2Delta, 0.116 (active). Moreover, the log fold change Tl+ flux is -0.0211 in the assay on R275C/beta4 and -0.0045 with R275C/Slo1WT/beta2.
`COc1cc(C)c(Cc2cnc(N)nc2N)cc1OC`: the log fold change Tl+ flux was 0.0137 in the assay on F380Y/beta2Delta; 0.0281 in the assay with F380Y/beta4; 0.0784 in assay [1]; -0.0521 in the assay with R275C; 0.0546 in the assay on R275C/beta1; 0.0143 with R275C/beta2Delta. Besides, the log fold change Tl+ flux in the assay with R275C/beta4 was 0.00157; in the assay with R275C/Slo1WT/beta2, 0.0258.
In the case of `CC(c1cc2ccccc2s1)N(O)C(N)=O` (configuration not stated), the log fold change Tl+ flux with F380Y/beta2Delta is 0.0219; in the assay on F380Y/beta4 it was 0.0185; in assay [1], 0.0287; in the assay with R275C it was 0.00217; with R275C/beta1, 0.0284; with R275C/beta2Delta it was 0.0541. For the same compound, the log fold change Tl+ flux was -0.0188 in the assay on R275C/beta4 and 0.0381 in the assay on R275C/Slo1WT/beta2.
Regarding `CC(C)NCC(O)COc1ccc(COCCOC(C)C)cc1` (configuration not stated), the log fold change Tl+ flux is 0.00366 with F380Y/beta2Delta; 0.0255 in the assay on F380Y/beta4; 0.0397 in assay [1]; -0.0696 in the assay on R275C; -0.003 with R275C/beta1; -0.0507 in the assay with R275C/beta2Delta. The figures for the log fold change Tl+ flux with R275C/beta4 and with R275C/Slo1WT/beta2 were 0.0137 and 0.0109, respectively.
As to `CC(=O)Nc1ccc(CC(=O)O)cc1`, the log fold change Tl+ flux with F380Y/beta2Delta was -0.0235; in the assay on F380Y/beta4, -0.0309; in assay [1] it was -0.0302; in the assay with R275C, -0.0367; in the assay on R275C/beta1, -0.0357; in the assay with R275C/beta2Delta, -0.0277. Moreover, the log fold change Tl+ flux in the assay with R275C/beta4 is -0.0244; in the assay on R275C/Slo1WT/beta2 it was -0.00738.
For the compound `CC(=O)O[C@H]1C[C@@H]2CC[C@@H]3[C@H](CC[C@@]4(C)[C@H]3C[C@H]([N+]3(C)CCCCC3)[C@@H]4OC(C)=O)[C@@]2(C)C[C@@H]1N1CCCCC1`, the log fold change Tl+ flux with F380Y/beta2Delta is 0.00769; in the assay on F380Y/beta4 it was 0.00267; in assay [1] it was -0.00222; in the assay with R275C it was -0.114 (active); in the assay with R275C/beta1, 0.00114; in the assay on R275C/beta2Delta, -0.0355. Further, the log fold change Tl+ flux in the assay with R275C/beta4 was 0.018; in the assay with R275C/Slo1WT/beta2, 0.0408.
With `Cc1nc2n(c(=O)c1CCN1CCC(c3noc4cc(F)ccc34)CC1)CCCC2`, the log fold change Tl+ flux with F380Y/beta2Delta was -0.0407; in the assay with F380Y/beta4 it was -0.0446; in assay [1], -0.0848; with R275C it was -0.134 (active); in the assay with R275C/beta1, -0.00526; in the assay with R275C/beta2Delta it was -0.0361. Also, the log fold change Tl+ flux is -0.0132 in the assay on R275C/beta4 and 0.0103 in the assay with R275C/Slo1WT/beta2.
As for `C[C@H]1COc2c(C3(N)CC3)c(F)cc3c(=O)c(C(=O)O)cn1c23`, the log fold change Tl+ flux in the assay on F380Y/beta2Delta was -0.0452; in the assay on F380Y/beta4, -0.037; in assay [1] it was 0.00396; in the assay on R275C, -0.0195; with R275C/beta1, -0.0326; with R275C/beta2Delta it was -0.0136. Moreover, the log fold change Tl+ flux in the assay on R275C/beta4 is -0.0013; in the assay on R275C/Slo1WT/beta2, -0.0265.
In the case of `Cc1nc2ccc(CN(C)c3ccc(C(=O)N[C@@H](CCC(=O)O)C(=O)O)s3)cc2c(=O)[nH]1`, the log fold change Tl+ flux is -0.00369 in the assay on F380Y/beta2Delta; 0.0379 in the assay on F380Y/beta4; -0.00311 in assay [1]; -0.0146 in the assay with R275C; 0.00396 in the assay with R275C/beta1; -0.00877 in the assay on R275C/beta2Delta. Besides, the values for the log fold change Tl+ flux with R275C/beta4 and in the assay with R275C/Slo1WT/beta2 were -0.00369 and -0.0401, respectively.
Take `Cc1ccnc2c1NC(=O)c1cccnc1N2C1CC1`: the log fold change Tl+ flux is 0.0168 in the assay with F380Y/beta2Delta; 0.0216 in the assay on F380Y/beta4; -0.00356 in assay [1]; -0.0605 with R275C; -0.00377 in the assay with R275C/beta1; 0.0164 with R275C/beta2Delta. Further, the log fold change Tl+ flux with R275C/beta4 was -0.0208; with R275C/Slo1WT/beta2 it was -0.00118.
